Assay: HSE-luciferase reporter activators – cell-based (AID 1611)
Settings: human cells, HSE-luciferase heat shock reporter; stronger effect = higher value

First: Cn1c(=O)c2c(ncn2CC(O)CO)n(C)c1=O (stereo not given)
Second: Cc1ncc([N+](=O)[O-])n1CCO
The fold change of the first is lower: 1.13 for the first, 1.2 for the second.

Going from `O=C(O)c1ccccc1OP(=O)(O)O` to `COC(=O)C1=C(C)NC(C)=C(C(=O)OC)C1c1ccccc1[N+](=O)[O-]`, the fold change rises from 1.04 to 1.12.

Going from `CSc1ccc2c(c1)N(CCC1CCCCN1C)c1ccccc1S2` (stereo not given) to `CN1CCC[C@@H]1CCO[C@](C)(c1ccccc1)c1ccc(Cl)cc1`, the fold change rises from 0.58 to 0.87.

Going from `Nc1ccc(S(=O)(=O)Nc2ccccn2)cc1` to `Cc1nnc(NS(=O)(=O)c2ccc(N)cc2)s1`, the fold change rises from 0.76 to 0.85.

Compared with `CN(C)CC/C=C1\c2ccccc2Sc2ccc(Cl)cc21`, `O=C(OCC(O)CO)c1ccccc1Nc1ccnc2cc(Cl)ccc12` (stereo not given) is lower in fold change: 1.34 for the first, 0.5 for the second.

Going from `CCN(CC)CCOC(=O)C(c1ccccc1)C1CCCCC1` (stereo not given) to `CCN(CC)CCOC(=O)C(c1ccccc1)c1ccccc1`, the fold change rises from 1.12 to 1.24.

Compared with `CC(C)NCC(O)COc1ccc(CC(N)=O)cc1` (stereo not given), `COCCc1ccc(OCC(O)CNC(C)C)cc1` (stereo not given) is lower in fold change: 0.76 for the first, 0.6 for the second.

Compared with `Cc1ccc(C(=O)C(C)CN2CCCCC2)cc1` (stereo not given), `CC(C)NNC(=O)c1ccncc1` is higher in fold change: 0.93 for the first, 1.02 for the second.

Going from `Nc1ncnc2c1ncn2[C@@H]1O[C@H](CO)[C@@H](O)[C@@H]1O` to `Nc1ncn([C@@H]2O[C@H](CO)[C@@H](O)[C@H]2O)c(=O)n1`, the fold change falls from 1.52 to 1.3.

First: C1CNCCN1
Second: O=C(O)C1=CCNCC1
The fold change of the first is lower: 1.04 for the first, 1.18 for the second.

Compared with `CC[C@@H](C(=O)C(C)[C@@H](O)[C@H](C)CCc1ccc(C)c(O)c1C(=O)O)C1OC(CC)(C2CC[C@](O)(CC)[C@H](C)O2)C[C@@H]1C` (stereo not given in full), `COc1c(C)c2c(c(O)c1C/C=C(\C)CCC(=O)O)C(=O)OC2` is lower in fold change: 1.12 for the first, 0.85 for the second.

Going from `CN1CCC(=C2c3ccccc3CC(=O)c3sccc32)CC1` to `CN1CCN(C(c2ccccc2)c2ccc(Cl)cc2)CC1` (stereo not given), the fold change falls from 1.41 to 1.12.

Going from `CN(C)c1ccc(C(=C2C=CC(=[N+](C)C)C=C2)c2ccc(N(C)C)cc2)cc1` to `CCN(CCCCOC(=O)c1ccc(OC)c(OC)c1)C(C)Cc1ccc(OC)cc1` (stereo not given), the fold change rises from 1.22 to 1.27.

Compared with `NC(=O)c1ccc[n+]([C@@H]2O[C@H](COP(=O)([O-])OP(=O)(O)OC[C@H]3O[C@@H](n4cnc5c(N)ncnc54)[C@H](O)[C@@H]3O)[C@@H](O)[C@H]2O)c1`, `CCCCNc1cc(C(=O)O)cc(S(N)(=O)=O)c1Oc1ccccc1` is lower in fold change: 1.11 for the first, 1.03 for the second.

Going from `O=C1c2ccccc2C(=O)C1c1ccccc1` to `CC1CCc2cc(F)cc3c(=O)c(C(=O)O)cn1c23` (stereo not given), the fold change falls from 331 to 1.07.

Compared with `NCCCC(N)CC(=O)NCC1NC(=O)C(CO)NC(=O)C(N)CNC(=O)C(C2CCN=C(N)N2)NC(=O)/C(=C/NC(N)=O)NC1=O` (stereo not given), `CC(=O)N(O)CCCCCNC(=O)CCC(=O)N(O)CCCCCNC(=O)CCC(=O)N(O)CCCCCN` is higher in fold change: 0.59 for the first, 0.7 for the second.

First: NC(=O)NC1NC(=O)NC1=O (stereo not given)
Second: Cc1c(C(N)=O)cc([N+](=O)[O-])cc1[N+](=O)[O-]
The fold change of the first is lower: 0.91 for the first, 1.05 for the second.

Compared with `NS(=O)(=O)c1cc2c(cc1Cl)NCNS2(=O)=O`, `Nc1c(Br)cc(Br)cc1CNC1CCC(O)CC1` (stereo not given) is higher in fold change: 0.97 for the first, 1.19 for the second.

Going from `CC(C)(C)NCC(O)c1cc(O)cc(O)c1` (stereo not given) to `CN[C@@H]1[C@H](O)[C@H](NC)[C@H]2O[C@@]3(O)C(=O)C[C@@H](C)O[C@H]3O[C@@H]2[C@H]1O`, the fold change rises from 0.99 to 1.27.

Compared with `O=c1cc[nH]c(=S)[nH]1`, `CCCCCCCCCCCCCCCC(=O)OC/C=C(C)/C=C/C=C(C)/C=C/C1=C(C)CCCC1(C)C` is higher in fold change: 0.78 for the first, 1.08 for the second.
